According to PubChem BioAssay (NCATS):
Results filed as inconclusive are left out. Entries that show only a call come without a potency. Calls of active or inactive are those of the source. The call rests on the fitted dose curve; in most records, active means well fitted curve in the direction sought with a large enough effect; inconclusive means small, poorly fitted or top-dose-only effect, or another doubt; inactive means no such curve, though single readings can be large; an effect the other way counts as inactive or inconclusive.

How the values were obtained:
[1] = NS1 protein of Zika virus - qHTS assay to identify small molecule inhibitors in human HEK 293 cells (AID 1347053); further: nearly all actives have a fitted effect of over 55% in size
Procedure, shortened: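 Readout was TR-FRET using paired anti-NS1 antibodies after 24 h infection of HEK 293 cells with ZIKV MR766 (MOI = 0.5). Compound preceded virus by 1 h; reduced signal reflects lower NS1 expression.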

[2] = qHTS of pediatric cancer cell lines to identify multiple opportunities for drug repurposing: Primary screen for TC32 cells (AID 1347089); further: nearly all actives have a fitted effect of over 60% in size
Procedure, shortened: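 qHTS, TC32, 48 h drug treatment, CellTiter-Glo luminescence as a proxy for metabolically active cells; primary top concentration 46 µM (MIPE 11-pt, NPC 8-pt); confirmatory 11-pt.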

[3] = qHTS of pediatric cancer cell lines to identify multiple opportunities for drug repurposing: Primary screen for DAOY cells (AID 1347090); further: nearly all actives have a fitted effect of over 55% in size
Procedure, shortened: (§1)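 Eight- or eleven-point concentration series, 48 h treatment at 37 degrees C in growth media; readout CellTiter-Glo luminescence. Potency and efficacy were taken from the concentration-response curves.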

[4] = qHTS of pediatric cancer cell lines to identify multiple opportunities for drug repurposing: Primary screen for SJ-GBM2 cells (AID 1347091)
Procedure, shortened: as §1
Potency means the concentration at half of the fitted maximal effect.

Row | Structure (SMILES) | Potency [1] | Potency [2] | Potency [3] | Potency [4]
1 | CCOc1cc(C=C2C(=O)N(c3ccccc3)N=C2C)cc(Cl)c1OCC(=O)OC | inactive | inactive | – | –
2 | c1ccc(-c2nn3c(c2-c2ccnc4cc(OCCN5CCOCC5)ccc24)CCC3)nc1 | inactive | inactive | inactive | –
3 | Nc1nccc(-c2ccc3noc(-c4ccc(Cl)cc4)c3c2)n1 | inactive | inactive | – | –
4 | CCc1ccc(CCOc2ccc(CC3SC(=O)NC3=O)cc2)nc1 (centres undefined) | inactive | inactive | inactive | –
5 | COc1cc(F)c(F)c(Nc2ccc(I)cc2F)c1NS(=O)(=O)C1(C[C@H](O)CO)CC1 | inactive | inactive | – | –
6 | CC(C=CC1=C(C)CCCC1(C)C)=CC=CC(C)=CC(=O)O | inactive | inactive | 7.43 µM (active) | –
7 | NC(=O)c1ccc(-c2nc(-c3ccc4c(c3)OCCO4)c(-c3ccccn3)[nH]2)cc1 | inactive | inactive | inactive | –
8 | CC(=O)NC(C)c1ccc(Oc2ccc(OC(C)C)cc2)cc1 (centres undefined) | inactive | inactive | – | –
9 | CS(=O)(=O)c1ccc(C(=O)Nc2ccc(Cl)c(-c3ccccn3)c2)c(Cl)c1 | inactive | inactive | inactive | –
10 | C[C@]1(c2nc3c(C(N)=O)cccc3[nH]2)CCCN1 | inactive | inactive | – | –
11 | Oc1cccc(-c2nc(N3CCOCC3)c3oc4ncccc4c3n2)c1 | 2.7 µM (active) | 0.758 µM (active) | 2.15 µM (active) | –
12 | Cc1cc(C=c2sc3nc4ccccc4n3c2=O)c(C)n1-c1ccccc1 | inactive | inactive | inactive | –
13 | CC1(C)CNc2cc(NC(=O)c3cccnc3NCc3ccncc3)ccc21 | inactive | 26.2 µM (active) | 1.18 µM (active) | –
14 | CCCS(=O)(=O)Nc1ccc(F)c(C(=O)c2c[nH]c3ncc(-c4ccc(Cl)cc4)cc23)c1F | inactive | inactive | 18.7 µM (active) | –
15 | COCCNCCCn1c(C(=O)CF)c(-c2ccc(C)cc2)c2c(N)ncnc21 | inactive | inactive | – | –
16 | CCC(C)n1ncn(-c2ccc(N3CCN(c4ccc(OC[C@H]5CO[C@](Cn6cncn6)(c6ccc(Cl)cc6Cl)O5)cc4)CC3)cc2)c1=O (some centres undefined) | inactive | inactive | inactive | –
17 | O=C1[C@H](Cc2ccc(O)cc2)N2C(=O)CCN(C(=O)NCc3ccccc3)[C@H]2CN1Cc1cccc2ccccc12 | 9.35 µM (active) | 11.7 µM (active) | 14.8 µM (active) | –
18 | CN(C(=O)c1ccc(F)cc1C(F)(F)F)C1CCN(c2nnc(-c3ccnn3C)c3ccccc23)CC1 | inactive | inactive | – | –
19 | N#Cc1ccc(C(c2ccc(C#N)cc2)n2cncn2)cc1 | inactive | inactive | – | –
20 | O=c1ncn2nc(Sc3ccc(F)cc3F)ccc2c1-c1c(Cl)cccc1Cl | inactive | inactive | – | –

Row | Structure (SMILES) | Potency [1] | Potency [2] | Potency [3] | Potency [4]
21 | CCCc1nc2c(C)cc(-c3nc4ccccc4n3C)cc2n1Cc1ccc(-c2ccccc2C(=O)O)cc1 | inactive | inactive | inactive | –
22 | C[C@]12CC[C@H](O)CC1=CC[C@@H]1[C@H]2CC[C@]2(C)C(c3cccnc3)=CC[C@H]12 | inactive | inactive | inactive | –
23 | CS(=O)(=O)Oc1ccc2c(NC(N)=O)c(C(=O)c3ccc(Cl)cc3Cl)oc2c1 | inactive | inactive | 14.8 µM (active) | –
24 | Cc1ccc(NC(=O)c2cccc(C(C)(C)C#N)c2)cc1Nc1ccc2ncn(C)c(=O)c2c1 | inactive | inactive | – | –
25 | C[C@H](NC(=O)Cc1cc(F)cc(F)c1)C(=O)N[C@@H]1C(=O)N(C)c2ccccc2-c2ccccc21 | inactive | inactive | 11.8 µM (active) | inactive
26 | NC(=O)C1CCCc2c1[nH]c1ccc(Cl)cc21 (centres undefined) | inactive | inactive | inactive | inactive
27 | Cc1csc(NC(=O)c2sc3nc4c(c(C(F)(F)F)c3c2N)CCC4)n1 | inactive | inactive | 23.5 µM (active) | inactive
28 | Cc1cc([C@@H](C)Nc2ccccc2C(=O)O)c2nc(N3CCOCC3)cc(=O)n2c1 | inactive | 12 µM (active) | 0.679 µM (active) | 13.6 µM (active)
29 | Cc1cnc(Nc2ccc(OCCN3CCCC3)cc2)nc1Nc1cccc(S(=O)(=O)NC(C)(C)C)c1 | inactive | inactive | inactive | inactive
30 | COc1ccc(CCN2CCN(CCCc3ccccc3)CC2)cc1OC | inactive | inactive | inactive | inactive
31 | COc1ccc(CC2=NN3C([C@@H](CCc4ccccc4)[C@@H](C)O)=NC(C)C3C(=O)N2)cc1OC (some centres undefined) | inactive | inactive | inactive | inactive
32 | COc1cc(Nc2ncc3c(n2)-c2ccc(Cl)cc2C(c2c(F)cccc2OC)=NC3)ccc1C(=O)O | inactive | 0.186 µM (active) | – | 0.0209 µM (active)
33 | CN(C)C(=O)c1ccc(S(=O)(=O)c2ccc(NC(=O)[C@@](C)(O)C(F)(F)F)c(Cl)c2)cc1 | inactive | inactive | 18.7 µM (active) | inactive
34 | OCCn1cc(-c2cnc3nnn(Cc4ccc5ncccc5c4)c3n2)cn1 | inactive | inactive | inactive | 0.0059 µM (active)
35 | CCN(CC)CCCC(C)Nc1nc(C)cc(Nc2ccc3nc(C)cc(N)c3c2)n1 (centres undefined) | inactive | inactive | inactive | inactive
36 | Fc1ccc(Cl)cc1-c1nc(Nc2ccncc2)c2nccnc2n1 | inactive | inactive | inactive | inactive
37 | COc1nc(-c2ccc3c(c2)OCO3)n(-c2ccc(NC(=O)CSc3ccccc3)cc2)n1 | inactive | inactive | inactive | –
38 | NC(=O)c1ccc(I)c([N+](=O)[O-])c1 | inactive | inactive | inactive | inactive
39 | CCOc1cc(C(=O)Nc2ccc(Cl)c(-c3nc4ccccc4[nH]3)c2)cc(OCC)c1OCC | inactive | inactive | – | inactive
